Source: PubChem BioAssay AID1159580 (chemical genetic matrix, 2015)
Out of some 5,500 compounds screened, about 2,000 (36%) were called active. Roughly 18% stayed inconclusive and do not appear here. Rule as the data show it: active = normalized growth mostly below about 0.91 (no sharp cut-off); inconclusive = no clear call, values can overlap the other calls; inactive = mostly above about 0.92. The list shows a part of the results.

Experiment: chemical genetic growth profiling, strain panel (AID 1159580);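 also: tested at 20 µM; growth read once vehicle control cultures reached saturation at 30 °C; 1 = growth at the plate median or of vehicle wells; lower values mean less growth of the strain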
Conditions: S. cerevisiae deletion strains, growth OD

Measured: normalized growth

CN1Cc2c(ccc3c2OCO3)C2C(O)Cc3cc4c(cc3C21)OCO4 (stereo not given)
inactive: locus YAL013W, strain DEP1, stronger effect = lower value 0.992 | locus YBR021W, strain FUR4, stronger effect = lower value 0.939 | locus YBR229C, strain ROT2, stronger effect = lower value 1 | locus YCL029C, strain bik1, stronger effect = lower value 1.03 | locus YDL035C, strain GPR1, stronger effect = lower value 0.985 | locus YDL074C, strain BRE1, stronger effect = lower value 0.982 | locus YDL101C, strain DUN1, stronger effect = lower value 0.996 | locus YDL134C, strain PPH21, stronger effect = lower value 0.977 | locus YDL185W, strain tfp1, stronger effect = lower value 1.02 | locus YDL192W, strain arf1, stronger effect = lower value 0.999 | locus YDR101C, strain arx1, stronger effect = lower value 0.999 | locus YDR162C, strain NBP2, stronger effect = lower value 0.991 | locus YDR318W, strain mcm21, stronger effect = lower value 0.998 | locus YDR388W, stronger effect = lower value 0.987 | locus YDR502C, strain sam2, stronger effect = lower value 0.984 | locus YEL061C, strain CIN8, stronger effect = lower value 0.992 | locus YER110C, stronger effect = lower value 1.01 | locus YER155C, strain BEM2, stronger effect = lower value 0.997 | locus YER167W, strain BCK2, stronger effect = lower value 0.989 | locus YGL078C, strain dbp3, stronger effect = lower value 1.02 | locus YGL086W, strain mad1, stronger effect = lower value 0.989 | locus YGL248W, strain PDE1, stronger effect = lower value 0.995 | locus YGR078C, strain PAC10, stronger effect = lower value 0.998 | locus YGR135W, strain pre9, stronger effect = lower value 0.98 | locus YGR252W, strain gcn5, stronger effect = lower value 0.96 | locus YHR030C, strain SLT2, stronger effect = lower value 0.999 | locus YHR079C, strain IRE1 (second series), stronger effect = lower value 1.01 | locus YHR094C, strain hxt1, stronger effect = lower value 1.01 | locus YHR129C, strain ARP1, stronger effect = lower value 0.994 | locus YHR200W, strain rpn10, stronger effect = lower value 1 | locus YIL066C, strain RNR3, stronger effect = lower value 1 | locus YIL073C, strain SPO22, stronger effect = lower value 1.04 | locus YIL125W, strain kgd1, stronger effect = lower value 1.02 | locus YIR030C, strain dcg1, stronger effect = lower value 1 | locus YJL095W, strain BCK1, stronger effect = lower value 0.985 | locus YJL134W, strain LCB3, stronger effect = lower value 1.01 | locus YJL168C, strain set2, stronger effect = lower value 1 | locus YJL187C, strain SWE1 (second series), stronger effect = lower value 1 | locus YJR043C, strain POL32, stronger effect = lower value 1.01 | locus YJR075W, strain HOC1, stronger effect = lower value 0.983 | locus YKL009W, strain mrt4, stronger effect = lower value 1.01 | locus YKL068W, stronger effect = lower value 1 | locus YKL085W, strain MDH1 (second series), stronger effect = lower value 1.01 | locus YKL085W, strain MDH1, stronger effect = lower value 1.01 | locus YKL190W, strain CNB1, stronger effect = lower value 0.988 | locus YKR001C, strain vps1, stronger effect = lower value 0.997 | locus YLR039C, strain RIC1, stronger effect = lower value 0.977 | locus YLR058C, strain SHM2, stronger effect = lower value 0.992 | locus YLR102C, strain apc9, stronger effect = lower value 1.01 | locus YLR262C, strain YPT6, stronger effect = lower value 0.981 | locus YLR268W, strain sec22, stronger effect = lower value 1 | locus YLR330W, strain CHS5, stronger effect = lower value 1.01 | locus YLR342W, strain FKS1 (second series), stronger effect = lower value 0.982 | locus YLR371W, strain rom2, stronger effect = lower value 1.01 | locus YLR418C, strain cdc73, stronger effect = lower value 0.956 | locus YML016C, strain PPZ1, stronger effect = lower value 1 | locus YML032C, strain rad52, stronger effect = lower value 0.991 | locus YML124C, strain tub3, stronger effect = lower value 1.02 | locus YMR078C, strain ctf18, stronger effect = lower value 1.01 | locus YMR223W, strain ubp8, stronger effect = lower value 0.998 | locus YMR307W, strain GAS1, stronger effect = lower value 0.95 | locus YNL067W, strain RPL9B, stronger effect = lower value 0.994 | locus YNL128W, strain TEP1, stronger effect = lower value 0.996 | locus YNL233W, strain BNI4, stronger effect = lower value 1 | locus YNL250W, strain rad50, stronger effect = lower value 1.02 | locus YNL271C, strain bni1, stronger effect = lower value 1.02 | locus YNL298W, strain CLA4, stronger effect = lower value 1.03 | locus YNL307C, strain MCK1, stronger effect = lower value 1.02 | locus YNL322C, strain KRE1, stronger effect = lower value 0.999 | locus YNR052C, strain pop2, stronger effect = lower value 0.997 | locus YOL006C, strain TOP1, stronger effect = lower value 0.92 | locus YOL012C, strain htz1 1.21 | locus YOL147C, strain pex11, stronger effect = lower value 1 | locus YOR061W, strain CKA2, stronger effect = lower value 1 | locus YOR069W, strain VPS5, stronger effect = lower value 1 | locus YOR136W, strain idh2, stronger effect = lower value 1.04 | locus YOR144C, strain elg1, stronger effect = lower value 1.01 | locus YOR184W, strain ser1, stronger effect = lower value 0.984 | locus YOR316C, strain cot1, stronger effect = lower value 1.01 | locus YPL055C, strain LGE1, stronger effect = lower value 0.978 | locus YPR119W, strain clb2, stronger effect = lower value 1.01 | locus YPR141C, strain kar3, stronger effect = lower value 1.01 | locus YPR163C, strain tif3, stronger effect = lower value 1.04 | locus YPR167C, strain met16, stronger effect = lower value 1.01 | strain wtn01, stronger effect = lower value 1
